The results in this text go back to PubChem BioAssay (NCATS).

Structures are written as SMILES. Inconclusive results are not listed. Where a call stands in place of a potency, no number is given. Activity calls are given as the source filed them. The call rests on the fitted dose curve; in most records, active means well fitted inhibition curve with a large enough effect; inconclusive means small, poorly fitted or top-dose-only effect; inactive means flat fitted curve, though single readings scatter.

Assay [1] addresses Luciferin 4-monooxygenase (Photinus pyralis) (UniProt P08659). Description: Biochemical firefly luciferase enzyme assay for NPC (AID 624030).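 Further: purified P. pyralis luciferase at 10 nM with luciferin and ATP substrate; series mostly up to about 59 µM; nearly all actives have a fitted effect of over 70% in size.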 The essentials: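 Counter-screen for direct inhibition of the luciferase enzyme by approved-drug library compounds, run at 10 nM enzyme in 50 mM Tris acetate (final). Luminescence was read within 5 min of enzyme-buffer addition and normalized to PTC124 versus DMSO (0%).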

Assay [2] has as its target Voltage-gated inwardly rectifying potassium channel KCNH2 (Homo sapiens) (UniProt Q12809). Put plainly: qHTS Assay for Small Molecule Inhibitors of the Human hERG Channel Activity (AID 588834).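 Further: lower thallium flux fluorescence means stronger hERG block; nearly all actives have a fitted effect of over 50% in size.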 Further: potency means the concentration at half of the fitted maximal effect. The essentials:
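Measured: FluxOR fluorescence after thallium stimulation in U2OS cells transduced with hERG by baculovirus. Compounds pre-incubated around 10 min; medium Opti-MEM with 2% FCS. AC50 from Hill equation.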
For orientation: qHTS replaces the single test concentration by a dilution series.

Luciferin 4-monooxygenase (Photinus pyralis), sequence (P08659 whole entry, looked up): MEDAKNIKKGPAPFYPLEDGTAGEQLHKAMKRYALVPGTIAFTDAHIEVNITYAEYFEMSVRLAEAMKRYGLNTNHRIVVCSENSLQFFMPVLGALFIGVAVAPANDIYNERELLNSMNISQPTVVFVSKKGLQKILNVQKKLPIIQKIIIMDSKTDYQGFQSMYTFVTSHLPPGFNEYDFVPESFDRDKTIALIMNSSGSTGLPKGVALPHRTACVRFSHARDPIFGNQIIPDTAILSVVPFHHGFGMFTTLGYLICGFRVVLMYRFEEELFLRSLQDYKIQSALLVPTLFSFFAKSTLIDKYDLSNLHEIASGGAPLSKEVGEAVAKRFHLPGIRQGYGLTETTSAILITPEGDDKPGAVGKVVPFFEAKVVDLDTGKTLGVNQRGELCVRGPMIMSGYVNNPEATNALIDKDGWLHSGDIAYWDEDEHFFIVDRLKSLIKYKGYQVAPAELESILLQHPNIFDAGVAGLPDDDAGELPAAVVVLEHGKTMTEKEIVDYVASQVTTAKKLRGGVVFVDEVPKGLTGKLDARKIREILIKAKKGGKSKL
Voltage-gated inwardly rectifying potassium channel KCNH2 (Homo sapiens), sequence (Q12809 whole entry, looked up): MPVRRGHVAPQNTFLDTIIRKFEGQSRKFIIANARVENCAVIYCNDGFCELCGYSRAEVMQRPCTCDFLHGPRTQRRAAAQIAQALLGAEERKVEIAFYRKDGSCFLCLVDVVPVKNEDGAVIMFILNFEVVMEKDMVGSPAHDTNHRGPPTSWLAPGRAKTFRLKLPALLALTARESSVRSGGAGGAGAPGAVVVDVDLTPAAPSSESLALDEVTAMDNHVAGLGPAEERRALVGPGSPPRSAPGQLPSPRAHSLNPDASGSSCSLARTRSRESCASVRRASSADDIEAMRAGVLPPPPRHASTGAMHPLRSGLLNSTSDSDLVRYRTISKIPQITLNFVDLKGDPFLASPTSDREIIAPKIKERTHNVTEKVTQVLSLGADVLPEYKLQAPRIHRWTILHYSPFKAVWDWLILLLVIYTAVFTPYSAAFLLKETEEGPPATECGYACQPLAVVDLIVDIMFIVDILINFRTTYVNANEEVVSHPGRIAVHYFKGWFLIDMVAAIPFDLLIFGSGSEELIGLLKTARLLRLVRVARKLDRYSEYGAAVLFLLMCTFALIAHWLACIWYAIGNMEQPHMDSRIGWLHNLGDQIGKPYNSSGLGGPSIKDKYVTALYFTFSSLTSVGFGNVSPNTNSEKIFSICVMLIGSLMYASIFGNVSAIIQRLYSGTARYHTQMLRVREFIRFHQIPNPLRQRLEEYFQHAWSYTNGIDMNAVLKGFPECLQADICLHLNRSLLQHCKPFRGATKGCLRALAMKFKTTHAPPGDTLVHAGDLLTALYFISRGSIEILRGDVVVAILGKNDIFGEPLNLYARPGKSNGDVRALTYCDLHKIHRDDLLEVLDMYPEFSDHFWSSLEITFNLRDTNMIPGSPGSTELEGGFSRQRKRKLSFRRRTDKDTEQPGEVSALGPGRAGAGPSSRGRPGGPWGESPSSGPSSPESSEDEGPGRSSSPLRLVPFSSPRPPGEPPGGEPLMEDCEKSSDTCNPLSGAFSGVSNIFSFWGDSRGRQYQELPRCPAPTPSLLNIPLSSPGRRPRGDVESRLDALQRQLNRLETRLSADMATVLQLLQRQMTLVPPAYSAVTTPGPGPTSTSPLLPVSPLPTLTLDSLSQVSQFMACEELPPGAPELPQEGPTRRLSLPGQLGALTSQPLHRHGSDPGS

In the case of `CCC(=O)OCC(=O)[C@@]1(OC(=O)CC)[C@@H](C)C[C@@H]2[C@H]3CCC4=CC(=O)C=C[C@]4(C)[C@@]3(F)[C@@H](O)C[C@@]21C`, in assay [1], the outcome was inactive. As for `Cc1cc2nc3c(=O)[nH]c(=O)nc-3n(CC(O)C(O)C(O)CO)c2cc1C` (stereo unspecified), in assay [1], the outcome was inactive.

On to `CC[C@]1(O)C[C@H]2CN(CCC3=c4ccccc4=N[C]3[C@@](C(=O)OC)(c3cc4c(cc3OC)N(C)[C@H]3[C@@](O)(C(N)=O)[C@H](O)[C@]5(CC)C=CCN6CC[C@]43[C@@H]65)C2)C1`, for which the molecule was classed as inactive in assay [1].

As for `O=C(CCCN1CCN(c2ccc(F)cc2)CC1)NC1c2ccccc2CSc2ccccc21` (stereo unspecified), the call in assay [1] was inactive. On to `CC[C@@H]([C@H](C)O)n1ncn(-c2ccc(N3CCN(c4ccc(OCC5CO[C@@](Cn6cncn6)(c6ccc(F)cc6F)C5)cc4)CC3)cc2)c1=O` (stereo partly specified), for which the call in assay [1] was inactive.

Regarding `COc1ccnc(CS(=O)c2nc3ccc(OC(F)F)cc3[nH]2)c1OC` (stereo unspecified), the molecule was called inactive in assay [1]. Consider `CCCCC(F)(F)[C@@]1(O)CC[C@H]2[C@H](CC(=O)[C@@H]2CCCCCCC(=O)O)O1`, for which the call in assay [1] was inactive. As for `CN1CC(=O)N2C(Cc3c([nH]c4ccccc34)[C@H]2c2ccc3c(c2)OCO3)C1=O` (stereo partly specified), the Potency entry in assay [2] is “inactive”. Besides, in assay [1], the outcome was inactive. Take `Clc1ccc(COC(Cn2ccnc2)c2ccc(Cl)cc2Cl)c(Cl)c1` (stereo unspecified): the Potency in assay [2] was 4.47 µM (active). The result in assay [1] was inactive.
